Experimental data taken from ChEMBL document CHEMBL3988442, “University of Dundee, Small-Polar-MMV Screening Library” (2021).
The whole screen tested about 48,000 compounds, of which about 13,000 (27%) showed an effect of 50% or more. Some of the results follow.

test system: Wolbachia pipientis; experiment: Anti-Wolbachia Cell-Based Screen; type: functional; design: scale not given: in the data most compounds retested in dose-response had high values; details: 5 µM

SMILES	Percent Effect [%]
CN1C(=O)CCCC12CCCN(C(=O)c1ccc3c(c1)OCO3)C2 (stereo unspecified)	103.5
Cc1nc2ccc(C(=O)N3CCN(CCO)[C@@H]4CS(=O)(=O)C[C@@H]43)cc2o1	-12.01
CC(C)c1nnc2n1CCN(C(=O)CN1CCc3sccc3C1)C2	4.372
c1ccc(Cn2cc(CNCC3CCCN3c3cccnn3)cn2)cc1 (stereo unspecified)	20.91
Cc1noc([C@H]2C[C@H]3OCC[C@H]3N(Cc3cccs3)C2)n1.O=C(O)C(F)(F)F	-3.779
Cc1cccc(COC[C@H]2CC[C@H]3[C@H](CCN3Cc3ccco3)O2)n1	105.2
CNC(=O)C1CN(Cc2ccc(C#N)cc2F)c2ccccc2O1 (stereo unspecified)	-15.36
CCCNc1ccc(C(=O)NCCc2cccc(Cl)c2)cn1	116.4
Cc1cc(CC(=O)NC2CCCN(Cc3ccccc3)C2=O)n[nH]1 (stereo unspecified)	128.5
CCN(CC)C(=O)CNC(=O)c1cnc(-c2ccccc2)nc1	0.8892
CN(C)C(=O)CNC(=O)Nc1cccc(Cl)c1SC(F)F	-14
CCCn1cc(-c2cc(C(=O)N(C)C)c3ccc(OC)cc3n2)cn1	91.31
CC(C)Cc1cc(C(=O)NC(C)(CO)CO)n(C)n1	11.8
CC(C)N1CCC(O)(CNC(=O)CC2OCCc3ccccc32)CC1 (stereo unspecified)	-11.76
CCCNC(=O)CN1CCOC(CC)C1 (stereo unspecified)	-15.19
CCn1cc(S(=O)(=O)N(C)Cc2c(Br)cnn2CC)c(C)n1	5.348
CC(=O)NCC(=O)N1CCN(C)c2ncccc2C1	-12.03
Cc1nc(C)n(CC2CCCCN2CCCO)n1 (stereo unspecified)	0.7848
CCCC(=O)N1CCC(C(=O)NCCN2CCC(C)CC2)CC1	2.916
Cc1cc2c(cc1Cl)C=CC1(CCN(CC(=O)NC3CCCC3)CC1)O2	121.2
CC(C)(C)Oc1ccccc1CNC(=O)C1CCCOC1 (stereo unspecified)	-47.48
CCC(C)c1ccc(NC(=O)C2CCN(C(=O)COC)CC2)cc1 (stereo unspecified)	-13.47

SMILES	Percent Effect [%]
COCCN(Cc1cccnc1)c1nc(C)nc2oc(C)nc12	1.02
Cc1nn(C)c(Cl)c1C1CCCN1CC(=O)NCc1ccccn1 (stereo unspecified)	-3.313
O=C(CC1CC1)NC[C@]12COC[C@H]1CN(c1ncc(F)cn1)C2.O=C(O)C(F)(F)F	-10.91
COC(=O)NCCCn1ccnc1-c1ccccc1	181.6
Nc1nc2c(c(NCc3cnc4c(c3)CCC4)n1)CCNC2	77.65
Cc1ncc(CNC(=O)Cc2ccsc2)c(C2CCCN2C)n1 (stereo unspecified)	124.7
c1ccc(-c2cc(NCCCC3CCOC3)n3nccc3n2)cc1 (stereo unspecified)	-17.54
COc1nc2c(cc1C(=O)NCCCc1csc(N)n1)CCC2	-5.437
Cc1cc(N2CCC3(CCCN(CCO)C3=O)C2)nc2cc(Cl)ccc12 (stereo unspecified)	98.58
CN1CC[C@@H]2[C@@H]1CCN2Cc1ccc2c(c1)OCO2	-14.63
CCC(C(=O)N(Cc1ccccc1OC)C1CC1)n1cccn1 (stereo unspecified)	-4.851
O=C(NCC1(O)CCOc2ccccc21)Nc1ccc2c(c1)OCO2 (stereo unspecified)	5.05
COc1ccccc1N1CCC(CNCc2c(C)nn(C)c2OC)C1 (stereo unspecified)	-29.19
COCc1nnc(-c2cccc(C(=O)OC(C)C)c2)o1	-21.92
Cc1ccc(CN(Cc2[nH]cnc2C)C2CC(C)(C)NC(C)(C)C2)o1.O=C(O)CC(O)(CC(=O)O)C(=O)O	115.3
O=C(NC1CCCN(c2ccc(OC(F)F)cc2)C1)c1cc[nH]n1 (stereo unspecified)	14.46
Fc1cccc(NCc2ncc[nH]2)c1	-11.31
Cc1nc(N2CCOCC2)nc2c1CCN(C(=O)N1CCCC1)CC2	118.6
CCS(=O)(=O)N(C)c1ccc(C(=O)N2CCCC(C)C2)cc1 (stereo unspecified)	-1.245
O=C1NC2(CCc3ccccc31)CCN(C(=O)c1ccncc1)C2 (stereo unspecified)	94.99
O=C(NCc1cc(=O)n2c(n1)CN(CC1CC1)CCC2)c1ccsc1.O=C(O)C(F)(F)F	88.56
COCc1nc(CNC2CCN(C(C)C)CC2)no1	-1.626

SMILES	Percent Effect [%]
Cc1ccc(-c2nc(CN(Cc3cccs3)C3CCS(=O)(=O)C3)cs2)o1 (stereo unspecified)	4.898
COCC(=O)N1CCC(c2nc3ccc(N4CCOCC4)cn3n2)CC1	-4.439
O=C(NCCn1ccnc1-c1cc2n(n1)CCNC2)c1ccc(F)cc1	10.43
O=C1CC2(CCN(CC3CCOC3)CC2)CN1Cc1cc(F)cc(F)c1 (stereo unspecified)	4.353
Cn1cccc1C(=O)N1CCC(c2nccn2Cc2ccncc2)CC1	14.15
O=S(=O)(NCCC(O)c1cccs1)c1c(F)cccc1F (stereo unspecified)	0.3394
COc1ccc(-c2ccc(C(=O)NCCCC(N)=O)c(F)c2)c(F)c1	-2.164
COc1ccc(Cn2nc(C(N)=O)ccc2=O)c(Cl)c1	8.088
O=c1cc(CNCc2ccc3c(c2)OCO3)nc2ccc(Br)cn12	115.5
O=C(Nc1ccc(-c2ccco2)cc1)C1CCCN(Cc2ccon2)C1 (stereo unspecified)	13.81
O=C1CC(C(=O)Nc2nnc(-c3ccoc3)[nH]2)c2ccccc2N1 (stereo unspecified)	-8.464
CCSc1cc(C(=O)N(C(C)C)C2CC2)ccn1	-12.03
Cc1nc(O)cc(CCNc2nccc(CCC(F)(F)F)n2)n1	19.69
Cc1cc(CCC(=O)NCc2nccn2C)ccc1Br	125.4
c1cc(CN2CCCC2c2noc(C3CC3)n2)on1 (stereo unspecified)	95.79
CC(C)Oc1ccccc1CNC(=O)c1[nH]ncc1Br	24.22
CN1CCCN(C(=O)c2cccn2-c2ccc3c(c2)OCCO3)CC1	88.31
Cc1nnc(NCCc2coc(-c3ccccc3)n2)c(C#N)c1C	-1.856
Cc1cnc(CNC(=O)NCCOc2ncccc2Cl)s1	0.4061
O=C(c1cccs1)N1CCC(Cn2nc(-c3ccco3)ccc2=O)CC1	-6.925
O=C(c1ccc(SC(F)F)cc1)N1CCOCC1c1ncon1 (stereo unspecified)	2.35
O=C(c1cccnc1)N1CCc2[nH]nc(Nc3ccccc3)c2C1	125.3

SMILES	Percent Effect [%]
COc1cccc(-n2cc(-c3ccnc(N[C@H](CO)C(C)C)n3)cn2)c1	4.852
O=C(CCCc1ccccn1)N1CCCC1c1noc(C2CC2)n1 (stereo unspecified)	105.7
CCOc1cc(C)nc(N2CCN(C(=O)CC)CC2)n1	-2.122
Cc1noc(C2CCC3(CCN(C(=O)c4ccnnc4)CC3)O2)n1 (stereo unspecified)	98.77
CC(=O)N1CCCN(Cc2csc(C)n2)c2ccccc21	0.8232
Cc1nn2c(NCC(N)=O)cc(-c3ccccc3)nc2c1C	1.327
CCN1CCN(CC(=O)N2CCOC(Cc3ccc(OC)cc3)C2)CC1 (stereo unspecified)	-7.63
CCN(CC)S(=O)(=O)c1ccc(CCC(=O)NCc2cc(C)on2)cc1	7.778
CC(C)Cn1cc(NC(=O)NC(C)(C)c2nccs2)cn1	-7.007
Cc1cc(=O)c2ccccc2n1CC1CCCN(C)C1 (stereo unspecified)	-3.698
CC(C)NC(=O)N1CCC2(CC1)CC[C@@]1(C(=O)N(C)C)CN(C)C[C@@H]21	-18.22
Cc1cc(NC(N)=O)ccc1OCC(F)(F)F	6.991
O=C(NC1CC1)c1cc2c(nc1O)CC(c1cccs1)CC2=O (stereo unspecified)	2.644
CCc1noc(C(C)N2CCN(CCc3ccncc3)CC2)n1 (stereo unspecified)	0.707
COc1ccc([C@@H]2CN(c3cc(OC)ncn3)C[C@H]2N(C)C)cc1	11.08
OCc1ccc(CNc2ccccc2CN2CCC(O)CC2)o1	-5.459
CC(=O)NCCNC(=O)c1cc(Br)c2c(c1)OCCO2	-14.07
CN(C)S(=O)(=O)N1CC[C@]2(C[C@@H](OCc3ccccn3)CO2)C1.O=C(O)C(F)(F)F	-10.12
COc1cnc(C2(O)CCN(C(=O)c3ccccn3)CC2)c(OC)n1	107.9
CC(=O)c1ccc(OCC(C)O)cc1O (stereo unspecified)	100.7
CNS(=O)(=O)c1ccc(C(=O)N2CCCC2Cc2ccccc2)o1 (stereo unspecified)	9.44
CCN1CCN(c2ccc(F)cc2C(C)NCc2cscn2)CC1 (stereo unspecified)	16.44

SMILES	Percent Effect [%]
O=C(c1cccnc1)N1CCN(c2ccc(-n3cccc3)nn2)CC1	-8.085
Cc1noc(C)c1C(=O)N(C)Cc1nc(-c2ccccn2)no1	-7.046
Cc1nc(CN2CCN(c3nc4c(s3)c(C)nn4C)CC2)cs1	119.2
Cc1ccn(-c2ccc(NCc3cccnc3N3CCCCC3)nn2)n1	-6.636
CN(Cc1csc2ccccc12)C(=O)NC1CCS(=O)(=O)C1 (stereo unspecified)	-6.965
O=S(=O)(c1ccc(Cl)cc1)N1CCN(CCCn2ccnc2)CC1	-9.759
Cc1nn(C)c(Oc2cccc(F)c2)c1NC(=O)C1CCCO1 (stereo unspecified)	1.382
COc1ccc(N(C)C(=O)c2cccc(S(C)(=O)=O)c2)cn1	-2.349
Cc1cc(C(F)(F)F)nc(CNC(=O)CCn2cccn2)n1	103.4
Cc1ccc(CSc2nc(N)cc(NCCC(=O)N3CCCC3)n2)cc1	92.81
CCCc1cc(C(=O)N(Cc2cccnc2)C2CCCCC2)[nH]n1	21.65
CCc1cnc(C)nc1NCc1cnc2c(c1)CCC2	83.93
O=C(CCc1cscn1)N1CCCC(c2ccn[nH]2)C1 (stereo unspecified)	-4.951
O=C(c1cccnc1-n1cncn1)N1CCN(c2ccccc2)CC1	-6.157
CCNC(=O)C1CN(Cc2c(-c3cc(C)on3)nn(C)c2Cl)CCO1 (stereo unspecified)	-15.99
Oc1ccc([C@H]2Oc3cc(O)cc(O)c3C[C@@H]2O)cc1	2.317
CC(C)COCCC(=O)NS(=O)(=O)c1ccc(Cl)s1	13.2
N#Cc1ccc(OCCNc2cccc(C(=O)N3CCOCC3)c2)cc1	-3.52
